Compound activity (PubChem)
Shown are actives, neighbours in structure and some others; about 9.4% of the full set was active somewhere.
Pf growth 96h – P. falciparum growth inhibition at 96 hours. P. falciparum luciferase reporter growth, 96 h. Potency, µM (titrated, usually from 28.7 µM), inactives show at the highest dose activity change, negative = inhibition, most hits filed as inhibitors. 320,000 compounds, 6.9% hits. AID 504834; also: % is scaled to controls: 0 for no effect and ±100 for the full control effect
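Readout is luminescence from an integrated firefly luciferase in P. falciparum. Red cells, 2% hematocrit and 0.05% parasitemia final, were cultured with compound through two parasite generations (96 hours) at 37 C, 5% CO2.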
AMA1 RON2 block – disrupts binding of P. falciparum AMA1 to RON2 | Potency, µM (titrated, usually from 58.2 µM), for the others: at the highest dose activity change, negative = inhibition, actives largely listed as inhibitors | AID 720542 | 360,000 compounds, 0.2% hits | AlphaScreen AMA1-biotinylated RON2 peptide binding;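 also: 0% = vehicle wells and -100% = peptide control; nearly all actives have a fitted effect of over 45% in size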
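AMA1 (3D7) with his tag at 25 nM final met compounds first, then biotinylated RON2 peptide at 25 nM; detection used donor plus acceptor beads, 10 µg/mL apiece, read by AlphaScreen after 30 min at room temperature.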
SARS PLpro yeast – inhibitors of SARS-CoV papain-like protease in yeast. Potency, µM (highest dose often 32.9 µM), without a hit: at the top dose activity, positive = growth rescue, usual class: activators. 330,000 compounds, 0.19% hits. AID 485353. S. cerevisiae expressing SARS-CoV PLpro, growth rescue; calls by dose curve; also: 0% is about no effect; nearly all actives have a fitted effect of over 55% in size
Pf growth 48h – inhibits P. falciparum growth in the first generation, 48 h; P. falciparum luciferase growth in erythrocytes, 48 h; Potency, µM (series often up to 28.7 µM), for the others: top-dose activity change, negative = inhibition, hits mostly inhibitors; 310,000 compounds, 5.9% hits; also: % is scaled to controls: 0 for no effect and ±100 for the full control effect
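Read-out is firefly luciferase luminescence from an integrated reporter in P. falciparum, so falling signal marks reduced parasite growth. Infected erythrocytes were at 2% hematocrit and 0.1% parasitemia (final) in Albumax-supplemented RPMI 1640.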
Numbers without * were called inactive. Unless noted, calls follow the shape of the dose curve; as a rule, active = well fitted curve in the direction sought with a large enough effect; inconclusive = small, poorly fitted or top-dose-only effect, or another doubt; inactive = no such curve, though single readings can be large; an effect the other way counts as inactive or inconclusive. Potency is read from the fitted curve at half-maximal effect.

For CSc1ncccc1C(=O)OCC(=O)NC1CCCC1 the results were Pf growth 96h inconclusive, AMA1 RON2 block -4%, SARS PLpro yeast 0% and Pf growth 48h -16%.
`O=C(c1cccc(OC2CCN(Cc3cccc(OCCO)c3)CC2)c1)N1CCCC1` gave Pf growth 96h 8.3µM*, AMA1 RON2 block -17%, SARS PLpro yeast -7% and Pf growth 48h -24%.
Screening C[C@@H]1CN([C@H](C)CO)C(=O)CCCn2cc(nn2)CO[C@H]1CN(C)C(=O)Oc1ccc2ccccc2c1 returned AMA1 RON2 block 1%.
Screening Cc1noc(N)c1C(=O)Nc1ccc(F)c(Cl)c1 returned Pf growth 96h 81%, AMA1 RON2 block -4%, SARS PLpro yeast -3% and Pf growth 48h 2.3µM*.
For Cc1cc(N/N=C/c2ccccc2O)nc(N2CCOCC2)n1 the results were Pf growth 96h inconclusive, AMA1 RON2 block 40%, SARS PLpro yeast -1% and Pf growth 48h 10µM*.
For COc1ccc(N2CCN(C(=O)NC34CC5CC(CC(C5)C3)C4)CC2)cc1 the results were Pf growth 96h 5.2µM*, AMA1 RON2 block -10% and SARS PLpro yeast -2%.
For Fc1ccccc1N1CCN(c2nc(-c3cccs3)nc3ccccc23)CC1 the results were Pf growth 96h inconclusive, AMA1 RON2 block 5%, SARS PLpro yeast -5% and Pf growth 48h inconclusive.
Screening CCCc1ccc(OCC(=O)Nc2cc(S(=O)(=O)CC)ccc2O)cc1 returned Pf growth 96h 12µM*, AMA1 RON2 block -9%, SARS PLpro yeast 0% and Pf growth 48h 17%.
Screening CCCc1ccc(OCc2ccc(C(=O)N3CCN(c4ccccn4)CC3)o2)c(OC)c1 returned Pf growth 96h -1%, AMA1 RON2 block -20%, SARS PLpro yeast -11% and Pf growth 48h 13µM*.
Screening COc1ccc(CN(C)C(=O)c2cc(-c3ccc(OC)c(OC)c3)nc3ccccc23)c(OC)c1 returned Pf growth 96h -28%, AMA1 RON2 block -17%, SARS PLpro yeast -2% and Pf growth 48h 7%.
For CNC(=S)NCCCc1ccccc1 the results were Pf growth 96h 5.2µM*, AMA1 RON2 block -12%, SARS PLpro yeast 0% and Pf growth 48h -2%.
Screening CCCCn1c(CNC(=O)Cc2ccccc2)nc2ccccc21 returned Pf growth 96h 6%, AMA1 RON2 block 12%, SARS PLpro yeast -2% and Pf growth 48h 11%.
`COCc1cc(CN(C)C(=O)c2oc3c(F)cccc3c2C)[nH]n1` gave Pf growth 96h 13µM*, AMA1 RON2 block -9%, SARS PLpro yeast -9% and Pf growth 48h 11%.
For O=C(COc1ccc(F)cc1)N(Cc1cccs1)C1CCS(=O)(=O)C1 (stereo not drawn) the results were Pf growth 96h -21%, AMA1 RON2 block 8%, SARS PLpro yeast 0% and Pf growth 48h 9%.
`Cc1ccc(-n2ncc(C(=O)NCC3CCN(C4CCCC4)C3)c2C2CCN(C(=O)OC(C)(C)C)CC2)cc1` (stereo not drawn) gave Pf growth 96h inconclusive, AMA1 RON2 block 0%, SARS PLpro yeast 5% and Pf growth 48h inconclusive.
`Cc1nn(-c2ccccc2)nc1-c1nnc(-c2ccc(C(F)(F)F)cc2)o1` gave Pf growth 96h inconclusive, AMA1 RON2 block 13%, SARS PLpro yeast 0% and Pf growth 48h 0.26µM*.
Screening CCCCC1(CC(=O)OC)C(=O)N(c2ccccc2)N(c2ccccc2)C1=O returned Pf growth 96h 42%, AMA1 RON2 block -2%, SARS PLpro yeast -2% and Pf growth 48h inconclusive.
CCN(CC)C(=S)SSC(=S)N(CC)CC was read as Pf growth 96h inconclusive, AMA1 RON2 block 54%, SARS PLpro yeast -77% and Pf growth 48h inconclusive.
`O=C(OCC(=O)N1CCc2ccccc21)c1c2c(nc3ccccc13)CCCCC2` gave Pf growth 96h -88%, AMA1 RON2 block 1%, SARS PLpro yeast -37% and Pf growth 48h 4.7µM*.
Cc1ccc(S(=O)(=O)N2CCCCC2)cc1C(=O)N(C)CCOc1ccccc1 was read as Pf growth 96h -6%, AMA1 RON2 block 76%, SARS PLpro yeast inconclusive and Pf growth 48h 25%.
Cn1c(=O)c2c(nc(CN3CCN(C(=O)c4ccco4)CC3)n2CCCO)n(C)c1=O was read as Pf growth 96h inconclusive, AMA1 RON2 block -9%, SARS PLpro yeast 3% and Pf growth 48h 15%.
For CC1(C)CC(=O)C2=C(C1)NC(SCC(N)=O)=C(C#N)C21CCCCC1 the results were Pf growth 96h 0.17µM*, AMA1 RON2 block 2%, SARS PLpro yeast 4% and Pf growth 48h inconclusive.
COc1ccc(CCNC(=O)COc2ccc(N(C)S(=O)(=O)c3ccc(C)cc3)cc2)cc1 was read as Pf growth 96h inconclusive, AMA1 RON2 block 11%, SARS PLpro yeast 2% and Pf growth 48h inconclusive.
OCC1(CCOc2ccccc2)CCN(Cc2ccc(OC(F)F)cc2)CC1 was read as Pf growth 96h 10µM*, AMA1 RON2 block -7%, SARS PLpro yeast 0% and Pf growth 48h 8%.
For CC(C)[C@@H](C(=O)NC1CCN(Cc2ccccc2)CC1)N1C(=O)N2CCc3c([nH]c4ccccc34)[C@@]2(C)C1=O the results were Pf growth 96h 7.4µM*, AMA1 RON2 block -16%, SARS PLpro yeast 7% and Pf growth 48h inconclusive.
CCn1c(=NC(=O)C2COc3ccccc3O2)sc2c(C)ccc(OC)c21 (stereo not drawn) was read as Pf growth 96h inconclusive, AMA1 RON2 block 15%, SARS PLpro yeast 0% and Pf growth 48h inconclusive.
For O=C(c1ccc(-c2nnc(Nc3ccccc3)c3ccccc23)cc1)N1C[C@H]2C[C@H](C1)c1cccc(=O)n1C2 the results were Pf growth 96h 3.7µM*, AMA1 RON2 block 8%, SARS PLpro yeast 3% and Pf growth 48h 13µM*.
Cc1ccc(C(=O)OCC(=O)N2CCCc3ccccc32)cc1C was read as Pf growth 96h 0%, AMA1 RON2 block 4%, SARS PLpro yeast 2% and Pf growth 48h 10%.
For CCCCOc1c(Cl)cc(C(=O)N2CCN(CC(=O)N3CCCC3)CC2)cc1OCC the results were Pf growth 96h inconclusive, AMA1 RON2 block -6%, SARS PLpro yeast -5% and Pf growth 48h 12µM*.
O=C(Nc1cccc(NC(=O)c2cncc(Br)c2)c1)c1cncc(Br)c1 was read as Pf growth 96h inconclusive, AMA1 RON2 block 9%, SARS PLpro yeast 2% and Pf growth 48h 3.7µM*.
`COc1ccccc1CNC(=O)C1CCN(Cc2nc(-c3cccc(Cl)c3)oc2C)CC1` gave Pf growth 96h inactive, AMA1 RON2 block -12%, SARS PLpro yeast 8% and Pf growth 48h 10µM*.
`O=C(COc1ccc(Cl)cc1)NNC(=S)NCc1ccccc1` gave Pf growth 96h 27%, AMA1 RON2 block 108%, SARS PLpro yeast 16% and Pf growth 48h inconclusive.
Screening N#Cc1cccc2cccc(S(=O)(=O)N3CCOCC3)c12 returned Pf growth 96h 5%, AMA1 RON2 block -11%, SARS PLpro yeast 1% and Pf growth 48h -1%.
CCOC(=O)c1[nH]cnc1N=Nc1c(O)ccc2ccccc12 was read as Pf growth 96h 2.3µM*, AMA1 RON2 block 29%, SARS PLpro yeast 7% and Pf growth 48h 2.9µM*.
